Measurements: PubChem BioAssay (EPA / NIEHS)
Values joined by “and” are separate entries in the source; they are usually repeats but may differ in a detail not shown here. Equal entries are not always repeated. The source holds several records for some structures; these can differ, active in one and inactive in another. Active and inactive are the calls of the source. Rule for the calls: active = hit-call score of the fitted dose curve at least 0.9, where 1 is the maximum; inactive = score below 0.9.

Read-out: C-C motif chemokine 2 (Homo sapiens) (UniProt P13500)
Assay: BSK_KF3CT_MCP1: BioMAP Diversity Plus: KF3CT Assay for Monocyte Chemoattractant Protein 1 (MCP1/CCL2) Biomarker Activity (AID 2283073)
Conditions: primary human keratinocytes with fibroblasts; actives raise or lower the signal
Experimental: BSK_KF3CT is a cell-based, multiplexed-readout assay that uses keratinocytes and foreskin fibroblasts, a human skin primary cell co-culture, with measurements taken at 24 hours after chemical dosing in a 96-well plate.BSK_KF3CT_MCP1 is an assay component measured in the BSK_KF3CT assay. It measures MCP-1 antibody related to regulation of gene expression using ELISA technology.Data from the assay component BSK_KF3CT_MCP1 was analyzed into 1 assay endpoint. This assay endpoint, BSK_KF3CT_MCP1, was analyzed with bidirectional fitting relative to DMSO as the negative control and baseline of activity. Using a type of binding reporter, gain or loss-of-signal activity can be used to understand changes in the signaling as they relate to the gene CCL2. Furthermore, this assay endpoint can be referred to as a primary readout, because this assay has produced multiple assay endpoints where this one serves a signaling function. To generalize the intended target to other relatable targets, this assay endpoint is annotated to the cytokine intended target family, where the subfamily is chemotactic factor.
The levels of cell surface (or secreted, indicated by the prefix "s") biomarker endpoints were measured by ELISA. Overt cytotoxicity to cells in confluent adherent cultures (all systems other than the BT system) was assessed by measuring total protein levels using sulforhodamine B (SRB) staining in parallel cultures at the time of biomarker measurements, indicated as SRB endpoints. For proliferation assays for adherent cell types, individual cell types are cultured at sub-confluence and relative cell numbers quantified by SRB staining at time points optimized for each system (48 h: 3C and CASM3C systems; 72 h: BT and HDF3CGF systems; 96 h: SAg system). SRB was performed by staining cells with 0.1% SRB after fixation with 10% TCA and reading wells at 560 nm.Viability and proliferation of PBMC (T cells) was quantified by Alamar Blue reduction for the SAg and BT systems. For PBMC viability (referred to as PBMC Cytotoxicity within the assay endpoint names), cells were plated (75,000/well in a 96-well plate) and then chemical samples added for 1 h before addition of activators, SEB and TSST-1 (20 ng/mL final concentration each). Cells were incubated for 90 h. Then, Alamar Blue (20 uL/well) (Invitrogen, Cat DAL1100) was added for 6 h, and the plates were read with a fluorescence microplate reader at 546/580 nm (excitation/emission). For PBMC proliferation, cells were plated and activated as above but incubated for only 16 h prior to addition of Alamar Blue. Plates were read after 6 h.

| SMILES | AC50 | outcome |
| --- | --- | --- |
| O=C(CCl)c1ccccc1 | 32 µM (active) |  |
| CCC(C)c1cc([N+](=O)[O-])cc([N+](=O)[O-])c1OC(=O)C=C(C)C (stereo not drawn) | 36.7 µM (active) |  |
| N#CCCCCC#N |  | inactive |
| [Cd+2].[Cl-].[Cl-] | 20 µM (active) and 14.1 µM (active) |  |
| O=C(O)CCCc1ccc(N(CCCl)CCCl)cc1 | 30 µM (active) | inactive |
| O=[N+]([O-])O |  | inactive |
| CC(C)CCCCCCCOP(=O)(Oc1ccccc1)Oc1ccccc1 | 31.4 µM (active) |  |
| CCCOC(=O)c1ccccc1C(=O)OCCC |  | inactive |
| CC1(C)[C@H](C(=O)O[C@H](C#N)c2cccc(Oc3ccccc3)c2)[C@@H]1C=C(Br)Br |  | inactive |
| COCC(=O)N(c1c(C)cccc1C)N1CCOC1=O |  | inactive |
| CC(C)CCCCCCCOC(=O)c1ccccc1C(=O)OCCCCCCCC(C)C |  | inactive |
| C=CC(=O)OCC(CC)CCCC (stereo not drawn) |  | inactive |
| O=S(=O)(c1ccccc1)c1ccccc1 |  | inactive |
| CC(C)(C)C(=O)CCl |  | inactive |
| O=[N+]([O-])C=Cc1ccccc1 | 20 µM (active) |  |
| CNC(=O)Oc1cc(C)c(SC)c(C)c1 |  | inactive |
| O=c1[nH]c(Cl)c(Cl)cc1Cl |  | inactive |
| C=CCN(CC=C)C(=O)C(Cl)Cl |  | inactive |
| CC(C)COP(=O)(OCC(C)C)OCC(C)C |  | inactive |

| SMILES | AC50 | outcome |
| --- | --- | --- |
| O=C1C(Cl)=C(Cl)C(=O)C(Cl)=C1Cl | 10.1 µM (active) |  |
| Clc1ccc(-c2ccccc2)cc1 |  | inactive |
| CC(C)(c1cc(Cl)c(O)c(Cl)c1)c1cc(Cl)c(O)c(Cl)c1 | 10 µM (active) |  |
| O=C1C=CC(=O)C=C1 | 27.7 µM (active) and 16.1 µM (active) |  |
| CCCC[N+](CCCC)(CCCC)CCCC |  | inactive |
| O=P1(NCCCl)OCCCN1CCCl (stereo not drawn) |  | inactive |
| CCCCCCCCCCCC#N |  | inactive |
| Oc1cc(Cl)ccc1Cl |  | inactive |
| c1ccc(Nc2ccc3ccccc3c2)cc1 | 30.9 µM (active) |  |
| COC(C)(C)CCC[C@H](C)C/C=C/C(C)=C/C(=O)OC(C)C |  | inactive |
| Nc1ccc(-c2ccc(N)c(N)c2)cc1N |  | inactive |
| Cc1ccc(OP(=O)(Oc2ccc(C)cc2)Oc2ccc(C)cc2)cc1 (tested in a mixture with another compound) |  | inactive |
| Oc1ccc(C2(c3ccc(O)cc3)c3ccccc3-c3ccccc32)cc1 | 5.75 µM (active) and 6.7 µM (active) |  |
| O=c1c2ccccc2c(=O)c2c1cc(Cl)c1[nH]c3c([nH]c12)c(Cl)cc1c(=O)c2ccccc2c(=O)c13 |  | inactive |
| CC(=O)/C=C/c1ccccc1 |  | inactive |
| O=[N+]([O-])c1ccc(Cl)cc1 |  | inactive |
| CC(C)(C)C(O)C(Oc1ccc(-c2ccccc2)cc1)n1cncn1 (stereo not drawn) |  | inactive |
| CCc1cc(C)cc(CC)c1-c1c(OC(=O)C(C)(C)C)n2n(c1=O)CCOCC2 |  | inactive |
